Screening results (PubChem)
MCF10A rerep: A quantitative high throughput screen for small molecules that induce DNA re-replication in MCF 10a normal breast cells; MCF 10A DNA re-replication, Hoechst nuclear intensity, 48 h; Potency, µM (top dose mostly 46.1 µM), inactives show at the highest dose activity, positive = re-replication, hits mostly activators; 350,000 compounds, 2.9% hits; further: potency means the concentration at half of the fitted maximal effect; % of control where 0% means no effect; nearly all actives have a fitted effect of over 50% in size
IL-1B inflam inh: qHTS for Inhibitors of Inflammasome Signaling: IL-1-beta AlphaLISA Primary Screen. THP-1 LPS/ATP IL-1B secretion, AlphaLISA, 16 h; active compounds read low. activity change, % at 57.5 µM. 360,000 compounds, 4.7% hits. AID 743279, 2014; in the data active means activity change below about -50%; inconclusive means mostly about -30% to -49%; further: on the % scale 0 is the no-effect control and ±100 the full control effect
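THP-1 cells pretreated 1 hr with compounds (up to 57.5 uM final), then stimulated with LPS (250 ng/mL final) plus ATP (1.25 mM final); secreted IL-1B measured by AlphaLISA after 16 hr, decreased signal indicating inhibition.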
SW480 rereplic: A quantitative high throughput screen for small molecules that induce DNA re-replication in SW480 colon adenocarcinoma cells; SW480 DNA re-replication, Hoechst DNA content imaging, 48 h; Potency, µM (titrated, usually from 46.1 µM), without a hit: at the top dose re-replication activation, usual class: activators; 340,000 compounds, 1.8% hits; further: potency means the concentration at half of the fitted maximal effect; % of control where 0% means no effect; nearly all actives have a fitted effect of over 55% in size
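Quantitative HTS format with DMSO vehicle controls; 48 hr drug incubation at 37 C, then 40 min Hoechst staining and scanning imager measurement at 405 nm excitation.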
KB-3-1 tox: qHTS assay for MDR1-selective chemotherapeutics: Primary screen using the parental adenocarcinoma cell KB-3-1 | KB-3-1 viability, CellTiter-Glo ATP luminescence, 72 h | Potency, µM (top dose mostly 46.1 µM), most hits filed as cytotoxic | 400,000 compounds, 1.4% hits | AID 1347075, 2019; further: potency means the concentration at half of the fitted maximal effect; on the % scale 0 is the no-effect control and ±100 the full control effect; nearly all actives have a fitted effect of over 60% in size
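Luminescent ATP read-out (CellTiter-Glo) measures survival of drug-naive KB-3-1 cells after 72 h compound exposure at 37 °C. Titration series was screened from lowest to highest concentration, with DMSO vehicle plates as background controls.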
KB-V1 cytotox: qHTS assay for MDR1-selective chemotherapeutics: Primary screen using the drug-selected MDR subline cells KB-V1. Potency, µM (titrated, usually from 46.1 µM), actives largely listed as cytotoxic. AID 1347076, 2019. 400,000 compounds, 3.4% hits. KB-V1 MDR cells viability, CellTiter-Glo, 72 h; further: potency means the concentration at half of the fitted maximal effect; on the % scale 0 is the no-effect control and ±100 the full control effect; nearly all actives have a fitted effect of over 60% in size
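Cells of the MDR subline KB-V1 are plated, dosed with compound at multiple concentrations, and incubated 72 h at 37 degrees C; CellTiter-Glo is then added and luminescence read after 10 min.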
Starred values were filed as active, the others as inactive; i = inactive; ? = inconclusive; · = no result given; [ ] = dose if it differs, or a comment. Most compounds without a hit are left out; they make up all but 9.9% or so of the library. Unless noted, the call rests on the fitted dose curve; in most records, active means well fitted curve in the direction sought with a large enough effect; inconclusive means small, poorly fitted or top-dose-only effect, or another doubt; inactive means no such curve, though single readings can be large; an effect the other way counts as inactive or inconclusive.

SMILES	MCF10A rerep	IL-1B inflam inh	SW480 rereplic	KB-3-1 tox	KB-V1 cytotox
Cc1cc(Nc2cccc(F)c2)nc(-c2ccccc2O)n1	1%	-61*	10%	i	i
N/C(=N\OC(=O)CCc1ccccc1)c1ccc(Br)cc1	-1%	5	-4%	i	i
O=C(c1ccc2nc(-c3ccco3)c(-c3ccco3)nc2c1)N1CCN(c2ncccn2)CC1	13µM*	-3	9%	i	?
O=C(NCc1cccnc1)NC1(C(F)(F)F)Oc2ccc(Cl)cc2O1 (stereo not given)	11%	28	13%	?	3.3µM*
COc1c(C)cc(Br)cc1C(=O)Nc1ccc(Cc2ccncc2)cc1	16µM*	-79*	?	i	i
COC(=O)C1=C(C(=O)OC)[C@]2([C@@H]3CC=CCN[C@@H](Cc4ccccc4)C(=O)N3Cc3ccccc3)C=C[C@H]1O2	2%	10	-5%[9.22 µM]	i	i
CN1CCN(Cc2cccc3ncccc23)CC1CCO (stereo not given)	6%	-15	0%	i	i
CCCCN(Cc1ccccc1)C(=O)CN(C)S(=O)(=O)c1ccc2c(c1)c(=O)n(C)c(=O)n2C	·	·	·	i	i
COc1ccc(CC(=O)Nc2nc(OCC(F)(F)F)cnc2-c2ccc(Cl)cc2Cl)cc1	·	-2	·	i	?
CCCSc1nsc(NC(=O)Nc2ccc(F)cc2F)n1	25%	-28	-10%	?	?
CCN(CC)S(=O)(=O)c1ccc(NC(=O)c2ccc(N3CCCC3=O)cc2)cc1	11%	-2	0%	i	i
N#Cc1cc(C(=O)c2cc(Br)ccc2O)cn(C2CCCCC2)c1=O	0%	-80*	?	?	?
Cc1ccc(Cn2c(O)c(N=O)c3ccccc32)cc1	0%	-88*	17%	i	i
Cc1cccn2c(=O)c3cc(C#N)c(=NC(=O)c4cccs4)n(CC(C)C)c3nc12	?	62	?	i	i
CCCc1cc(-c2nc(-c3ccc(Cl)cc3)cs2)ccn1	?	15	-5%	i	16µM*
CCN(Cc1ccccc1)C(=O)C1CCN(C/C(C)=C/c2ccccc2)CC1	3%	-6	?	i	?
O=C(CN1C(=O)c2ccccc2C1=O)Nc1cccc(Cl)c1	-17%	15	-1%	i	?
CCn1c(COc2ccccc2C)nnc1SCC(=O)CC(=O)Nc1ccccc1OC	?	22	0%	i	8.2µM*
COc1ccc(-n2c(SCC(=O)Nc3cc(C)on3)nc3c(c2=O)SC(C)C3)cc1 (stereo not given)	·	-25	·	i	i
C#CCN1C=C(C(=O)OCC)C(C)N(Cc2ccccc2I)S1(=O)=O (stereo not given)	23µM*	63	1.3µM*	i	i
Cc1ccc(Cn2nnc3c(=O)n(CC(=O)N4CCN(c5ccccc5)CC4)cnc32)cc1	?	?	-9%	i	5.2µM*
CCc1ccc(C(C)NC(=S)NCc2ccc(F)cc2)cc1 (stereo not given)	26µM*	?	?	?	i
Cc1cccc(C(=O)Nc2ccn(C)n2)c1	-12%	-11	18µM*	i	i
O=c1[nH][nH]c(-c2ccccc2)c1-c1ccccc1	5%	-14	3%	?	i
Cc1cc(C(=O)CSc2nnc(-c3cccnc3)n2-c2ccccc2F)c(C)n1CC1CCCO1 (stereo not given)	2%	-7	1%	i	i
SMILES	MCF10A rerep	IL-1B inflam inh	SW480 rereplic	KB-3-1 tox	KB-V1 cytotox
CN(Cc1ccccc1OCCO)CC1CCCN(CCc2ccc(Cl)cc2)C1 (stereo not given)	?	-61*	7%	i	?
CCN1CCN(c2ccc(NC(=O)c3ccc(Br)o3)cc2)CC1	-26%	-6	-20%	i	i
Cc1ccnc(NC(=S)NC(=O)/C=C/c2ccc(Cl)cc2)c1	0%	0	-7%	i	i
C=C(C)C(=O)Oc1ccc(N2C(=O)[C@@H]3C4C=CC(C4)[C@@H]3C2=O)cc1	-10%	-99*	15%	i	i
CCN(CC)S(=O)(=O)c1ccc(N2CCOCC2)c(NC(=O)C23CC4CC(CC(Cl)(C4)C2)C3)c1	?	4	-27%	i	23µM*
CN(C)CCNc1nc(-c2ccccc2F)c2sccc2n1	·	-23	·	i	i
CCN(CC)CCOc1ccc(C(O)(Cc2ccc(Cl)cc2)c2ccc(C)cc2)cc1 (stereo not given)	9.4µM*	·	?	·	·
O=C(Nc1ccccc1C(=O)NCc1ccc(Cl)cc1)c1ccco1	19%	-12	?	i	8.2µM*
Cc1nc(C(F)(F)F)ccc1C(=O)N1CCC1(C)C(=O)NS(C)(=O)=O (stereo not given)	·	-2	·	i	i
Cc1nn(-c2ccccc2)c2sc(C(=O)NNC(=O)COc3cccc4ccccc34)cc12	23µM*	2	?	?	18µM*
O=C(NCC1CCOCC1)c1ccc(-c2ccc(F)c(F)c2)c2ccoc12	·	-92*	·	i	i
Cc1ccc(-n2nc3c(c2NC(=O)c2ccc(S(=O)(=O)N4CCOCC4)cc2)CSC3)c(C)c1	21%	-15	?	i	i
O=C(C1=C(O)C(=O)N(c2ccccc2)C1c1ccc([N+](=O)[O-])cc1)c1cccs1 (stereo not given)	-2%	4	-6%	i	i
COc1ccc(Br)cc1S(=O)(=O)NCc1ccccn1	?	3	2%	i	i
CN(CC(=O)N1CCN(c2ccccc2)CC1)C1CCCc2ccccc21 (stereo not given)	?	9	5%	i	?
CC(=O)N(C)c1cccc(-c2ccc3nnc(C)n3n2)c1	-2%	-4	-18%	i	i
O=C(CC1SC(=Nc2ccccc2)N(CCc2c[nH]c3ccccc23)C1=O)Nc1ccccc1F (stereo not given)	?	-80*	2%	?	?
CCOc1ccc(NC(=S)NC(=O)/C=C/c2ccc(C)cc2)c([N+](=O)[O-])c1	?	-2	12%	?	12µM*
COc1ccc(N2CCN(C3CCCN(Cc4cccc(C(C)=O)c4)C3)CC2)cc1 (stereo not given)	23µM*	3	-16%	i	i
CC(Sc1ccc(S(=O)(=O)N2CCN(C)CC2)cn1)C(=O)NC1(C#N)CCCCC1 (stereo not given)	-2%	8	2%	i	i
Oc1c(C(c2ccccc2F)N2CCC3(CC2)OCCO3)sc2nc(-c3ccco3)nn12 (stereo not given)	·	·	·	i	i
O=C(NC1CCCCC1)C(c1ccc2ncccc2c1)N(Cc1ccccc1)C(=O)c1cccs1 (stereo not given)	?	-69*	?	i	23µM*
Cc1c(C(=O)OC2CCCC2)[nH]c2c1C(=O)CC(c1ccc(C(C)(C)C)cc1)C2 (stereo not given)	·	·	·	i	i
CCCS(=O)(=O)N1CCCC(C(=O)NCCOC)C1 (stereo not given)	·	·	·	i	i
NS(=O)(=O)c1ccc(CCNC(=O)COC(=O)C2COc3ccccc3O2)cc1 (stereo not given)	-1%	0	-10%	i	i
